# The list is not random: actives were taken first. Their share in the collection is about 8%.
# KB-3-1 tox: qHTS assay for MDR1-selective chemotherapeutics: Primary screen using the parental adenocarcinoma cell KB-3-1; KB-3-1 viability, CellTiter-Glo ATP luminescence, 72 h; Potency, µM (series often up to 46.1 µM), actives largely listed as cytotoxic; 400,000 tested, 1.4% active; AID 1347075, 2019; also: % is scaled to controls: 0 for no effect and ±100 for the full control effect; nearly all actives have a fitted effect of over 60% in size
#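 Screening of KB-3-1 cells (DMEM, 10% FBS, phenol-red free) ran from lowest to highest compound concentration; after 72 h at 37 °C viability was read luminescently and curves fitted.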
# HT1080 IDH1KD tx: qHTS for induction of synthetic lethality in tumor cells producing 2HG: qHTS for the HT-1080-IDH1KD cell line; HT-1080 IDH1 knockdown viability, ATP luminescence, 48 h; 360,000 tested, 2% active; Potency, µM (titrated, usually from 46.1 µM), inactives show top-dose activity, negative = toxicity, hits mostly cytotoxic;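 also: 0% = DMSO wells and -100% = cell-free medium wells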
#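 Luminescent ATP read-out (CellTiter-Glo, 10 min at room temperature) after 48 h compound exposure at 37 °C gave viability of IDH1-knockdown HT-1080 cells. Activity was normalised to DMSO and cell-free wells, then fitted as concentration-response curves.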
# KB-V1 MDR tox: qHTS assay for MDR1-selective chemotherapeutics: Primary screen using the drug-selected MDR subline cells KB-V1. KB-V1 MDR cells viability, CellTiter-Glo, 72 h. Potency, µM (titrated, usually from 46.1 µM), hits mostly cytotoxic. 400,000 tested, 3.4% active. AID 1347076, 2019; also: % is scaled to controls: 0 for no effect and ±100 for the full control effect; nearly all actives have a fitted effect of over 60% in size
#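 Readout: CellTiter-Glo luminescence, 10 min after addition. Cells: KB-V1 MDR subline, 72 h at 37 degrees C with compound. Analysis: corrected, normalized data fitted to concentration-effect curves.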
# HT1080-NT tox: qHTS for induction of synthetic lethality in tumor cells producing 2HG: qHTS for the HT-1080-NT fibrosarcoma cell line. HT-1080-NT fibrosarcoma viability, CellTiter-Glo ATP luminescence, 48 h. Potency, µM (doses to about 46.1 µM), for the others: at the top dose activity, negative = less viability, actives largely listed as cytotoxic. 360,000 tested, 1.6% active;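 also: NT is the 2HG producing partner of a matched IDH1 knockdown line; 0% = DMSO-treated cells and -100% = media-only wells without cells; nearly all actives have a fitted effect of over 55% in size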
#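 Viability of the 2HG-overproducing fibrosarcoma line after 48 hours of compound exposure at 37 degrees C was determined by luminescence with CellTiter-Glo, and concentration-effect curves were then fitted and categorized.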
# SW480 rereplic: A quantitative high throughput screen for small molecules that induce DNA re-replication in SW480 colon adenocarcinoma cells; SW480 DNA re-replication, Hoechst DNA content imaging, 48 h; Potency, µM (highest dose often 46.1 µM), without a hit: at the highest dose re-replication activation, usual class: activators; 340,000 tested, 1.8% active; AID 624297, 2012; also: % of control where 0% means no effect; nearly all actives have a fitted effect of over 55% in size
#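 Readout is total intensity of Hoechst-stained nuclei, excited at 405 nm and collected at 500-530 nm. Compound treatment lasted 48 hr at 37 C in 5% CO2 before staining.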
# MCF10A rerep: A quantitative high throughput screen for small molecules that induce DNA re-replication in MCF 10a normal breast cells. MCF 10A DNA re-replication, Hoechst nuclear intensity, 48 h. Potency, µM (titrated, usually from 46.1 µM), without a hit: at the highest dose activity, positive = re-replication, usual class: activators. 350,000 tested, 2.9% active. AID 624296, 2012; also: % of control where 0% means no effect; nearly all actives have a fitted effect of over 50% in size
# Starred values were filed as active, the others as inactive; i = inactive; ? = inconclusive; nt = not tested or not shown; ! = repeats disagree; [ ] = another dose, or the depositor's remark. Calls follow the shape of the dose curve; as a rule, active = well fitted curve in the direction sought with a large enough effect; inconclusive = small, poorly fitted or top-dose-only effect, or another doubt; inactive = no such curve, though single readings can be large; an effect the other way counts as inactive or inconclusive. Potency is read from the fitted curve at half-maximal effect.
SMILES,KB-3-1 tox,HT1080 IDH1KD tx,KB-V1 MDR tox,HT1080-NT tox,SW480 rereplic,MCF10A rerep
O=C(CNC(=O)Cc1ccccc1)NCc1cccs1,i,17.0%,i,12.8%,-3.2%,0.5%
Cc1ccc(Cl)cc1N1CCN(C(=O)CN2C(=O)COc3ccc(S(=O)(=O)N4CCCCCC4)cc32)CC1,?,nt,25.9µM*,nt,nt,nt
NC1=NC2(CCCCC2)N=C(Nc2ccc(F)cc2F)N1,i,5.6%,i,3.8%,-6.9%,9.2%
N#CC1=C(N)Oc2ccc3ccccc3c2C1c1cccnc1 (stereo not given),?,?,5.17µM*,8.2µM*,4.61µM*,1.64µM*
Cc1ccc2nc(-c3ccc(NC(=O)CSc4nc(N)cc(=O)[nH]4)cc3)sc2c1,?,11.6µM*,i,9.2µM*,3.66µM*,10.3%
O=C(CN1C(=O)NC2(CCCCC2)C1=O)Nc1cccc2ncccc12,i,-10.3%,i,-2.1%,20.6µM*,-0.4%
O=C(NC1CCCC1)c1ccc(Cl)s1,i,-2.0%,i,11.2%,21.5%,0.9%
c1ccc(-c2nc(-c3cnc4ccccc4n3)cs2)cc1,?,nt,i,nt,nt,nt
COc1ccc(-c2[nH]c(-c3ccc(C)cc3)nc2SCC(=O)Nc2nccs2)cc1,?,?,23.1µM*,?,nt,?
CCCCn1cc(S(=O)(=O)c2cc(C)ccc2C)c(=O)c2cc(F)c(F)cc21,i,nt,i,nt,nt,nt
COc1cc(S(=O)(=O)N2CCN(Cc3ccccc3)CC2)ccc1Br,i,-0.4%,i,-11.9%,?,10.3µM*
C/C(=N\NC(=O)COc1ccccc1-c1ccccc1)c1ccccn1,?,?,4.11µM*,?,?,18.1%
CCC(C)NC(=O)C1c2ccccc2C(=O)N1Cc1ccc(F)cc1 (stereo not given),i,1.7%,i,2.5%,2.6%,5.8%
CC1(C(=O)Nc2ccc3c(c2)OCO3)CCN1Cc1cccc2c1OCO2 (stereo not given),?,-6.6%,?,-19.0%,nt,nt
CC(NCc1ccc(OCc2ccc(Cl)cc2)cc1)C(O)c1ccccc1 (stereo not given),?,18.4µM*,?,23.1µM*,?,18.4µM*
COc1ccc([C@H]2CC(=O)C=C(c3cc(Cl)ccc3C)C2)cc1,i,-9.9%,i,-13.7%,4.2%,?
COc1ccc(OC)c(N(CC(=O)N2CCC(C)CC2)S(=O)(=O)c2ccc(OC)c(OC)c2)c1,i,0.5%,i,11.5%,10.7%,0.5%
CC1(C)Cc2c(sc(NC(=O)COc3ccc(Cl)cc3)c2C(N)=O)C(C)(C)N1,i,7.3%,i,2.5%,-4.3%,7.5%
CCOc1ccccc1C(=O)N[C@H](C(=O)OCc1cc(=O)oc2cc(C)ccc12)C(C)C,i,-23.2%,3.26µM*,-19.4%,?,20.8%
COCCCNC(=O)Cc1c(C)c2c(cc(C)c3c(C(C)(C)C)coc32)oc1=O,5.17µM*,2.91µM*,5.17µM*,4.11µM*,2.31µM*,?
O=C(NCCc1ccccc1)[C@@H]1CC=C[C@@H]2CCN(C3CC3)C(=O)[C@@H]21,i,nt,i,nt,nt,nt
COc1cccc(C(=O)Nc2ccccc2OCc2cc(=O)n3cc(C)ccc3n2)c1,i,nt,i,nt,nt,nt
CNc1nc(NCc2ccc(N(C)C)cc2)c2sccc2n1,i,?,i,?,nt,nt
COc1ccc(NCc2ccccc2-c2nnc(-c3ccccc3)o2)cc1Cl,i,nt,?,nt,nt,nt
O=C(COc1coc(CN2CCN(c3ccc(F)cc3)CC2)cc1=O)NCC1CCCO1 (stereo not given),i,1.9%,i,-0.4%,8.3%,22.8%
SMILES,KB-3-1 tox,HT1080 IDH1KD tx,KB-V1 MDR tox,HT1080-NT tox,SW480 rereplic,MCF10A rerep
COc1ccc(C(=O)Oc2cccc(Nc3ncnc4ccccc34)c2)cc1OC,?,5.0%,18.4µM*,-3.4%,-6.7%,?
COc1ccc(C(=O)NN=C2CCCC2)cc1OC,i,-24.9%,?,-15.0%,-8.5%,0.6%
Cc1cc(C(=O)N/N=C/c2ccc(OC(=O)c3ccccc3Br)cc2)n[nH]1,i,-13.4%,i,-17.5%,-3.1%,-0.2%
COc1ccc(N2CCN(C(=O)c3ccc(-n4nc(C)cc4C)cc3)CC2)cc1,i,4.0%,16.4µM*,2.4%,1.4%,4.3%
COc1ccc(NC(=O)C2(C)Cc3c(-c4ccc5c(c4)OCO5)ccnc3O2)cc1 (stereo not given),16.4µM*,?,?,?,nt,nt
CN(Cc1ccc(Cl)c(Cl)c1)C(=O)c1cccc(S(=O)(=O)N2CCN(Cc3ccccc3)CC2)c1,9.2µM*,-18.2%,i,-20.2%,-34.4%,28.6%
O=C(O)CCn1cc(/C=C\C(=O)c2ccc(Cl)cc2)c(-c2cccc(Br)c2)n1,i,?,i,-18.0%,-3.3%,11.6µM*
C=CCn1c(=O)c2c(nc3n2CCN3c2cccc(Cl)c2C)n(C)c1=O,i,-0.7%,8.2µM*,7.5%,-10.2%,19.9%
CC(C)=NOc1cc(NC(=O)CCl)cc([N+](=O)[O-])c1,18.4µM*,9.2µM*,16.4µM*,5.8µM*,9.2µM*,6.51µM*
Cc1ccc2oc(-c3cccc(NC(=O)c4cc(-n5cnnc5)ccc4Cl)c3)nc2c1,i,?,i,?,?,8.2µM*
COC(=O)c1ccc(COc2ccccc2/C=N/NS(=O)(=O)c2ccc(C)cc2)cc1,i,?,18.4µM*,-29.6%,?,2.6%
O=C(CNC(=O)c1ccccc1)N/N=C/c1ccc([N+](=O)[O-])o1,i,?,i,-26.4%,?,-0.7%
COc1ccc(OC)c(-c2csc(NC(=O)c3ccc(F)cc3)n2)c1,?,?,i,?,?,6.51µM*
CC(C)CCCCCCc1ccc(O)cc1,nt,nt,nt,nt,10.4%,29.9µM*
Cc1cc(C)c(COc2ccc(/C=N/n3c(C)n[nH]c3=S)cc2)c(C)c1,i,?,i,?,-79.9%,13µM*
Cc1ccc(C(=O)Nc2ccc3c(c2)CCC3)cc1S(=O)(=O)N1CCOCC1,i,-1.1%,i,-8.9%,0.1%,1.8%
O=S(=O)(c1ccccc1Cl)N1CCCC(c2nc(-c3cccnc3)no2)C1 (stereo not given),i,-0.8%,7.31µM*,0.1%,-3.8%,-3.3%
O=C(COc1ccccc1)N/N=C/c1sc(=O)n(Cc2cccc(C(=O)O)c2)c1Cl,i,-0.2%,i,2.2%,-4.5%,-15.5%
